Here are results for eight compounds from PubChem BioAssay (Tox21).

Assay [1] is described as follows: Nuclear factor erythroid 2-related factor 2/antioxidant responsive element (Nrf2/ARE) small molecule agonists: luciferase reporter gene qHTS assay in human keratinocytes (AID 1919969). Further: nearly all actives have a fitted effect of over 35% in size. Further: potency means the concentration at half of the fitted maximal effect. On the technique in general: In a reporter assay the amount or activity of a reporter protein is the signal.
In assay [2] the target is Gonadotropin-releasing hormone receptor (Homo sapiens) (UniProt P30968). Briefly: Human gonadotropin-releasing hormone receptor (GnRHR) small molecule agonists, calcium flux assay in GnRHR-HEK293 cells (AID 1920063). Further: nearly all actives have a fitted effect of over 35% in size. Further: potency means the concentration at half of the fitted maximal effect. In short, it runs like this: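 HEK293 cells stably expressing human GnRHR were dye-loaded for 1 h at 37 C. Compound was added in agonist mode and fluorescence (Ex/Em 480/540) recorded kinetically for 3 min. Fifteen concentrations, triplicates.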
Chain of Gonadotropin-releasing hormone receptor (Homo sapiens) (P30968 whole entry, looked up): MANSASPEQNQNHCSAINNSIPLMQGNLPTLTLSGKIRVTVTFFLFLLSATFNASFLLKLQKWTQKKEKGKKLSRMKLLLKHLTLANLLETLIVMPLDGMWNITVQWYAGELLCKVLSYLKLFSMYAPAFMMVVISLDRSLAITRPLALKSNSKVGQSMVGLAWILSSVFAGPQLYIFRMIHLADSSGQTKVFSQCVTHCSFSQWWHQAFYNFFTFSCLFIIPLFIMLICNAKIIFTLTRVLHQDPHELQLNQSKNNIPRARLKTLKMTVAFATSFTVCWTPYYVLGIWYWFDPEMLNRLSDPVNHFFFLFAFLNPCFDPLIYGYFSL
On the technique in general: A change in cytosolic calcium serves as a functional read-out for many receptors and channels.

For assay [3], the target named is KiSS-1 receptor (Homo sapiens) (UniProt Q969F8). Briefly: Human kisspeptin (KISS1R) small molecule agonists, calcium flux assay in KISS1R-HEK293 cells (AID 1920064; active means well fitted activation curve with a large enough effect in the repeat runs; further: potency means the concentration at half of the fitted maximal effect). In short, it runs like this:
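HEK293 cells stably expressing human KISS1R were loaded with calcium dye for 1 h at 37 C, then given compound; fluorescence (Ex/Em 480/540) was read kinetically for 3 min. Fifteen concentrations, triplicate.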

Assay [4] can be described thus: G protein-coupled receptor (GPCR) small molecule agonists, calcium flux assay: HEK293 wild type cell line counter screen (AID 1920065). Further: potency means the concentration at half of the fitted maximal effect. Put shortly:
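Wild-type HEK293 cells plated 18 h, loaded with calcium dye 1 h at 37 C, then compounds added in agonist mode (ATP as positive control). Kinetic fluorescence Ex/Em 480/540 recorded 3 min at 1 sec intervals; 15 concentrations, triplicate.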

A short description of assay [5]: p53 small molecule agonists, cell-based qHTS assay with human liver microsomes (AID 1963577).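 Further: p53 response element beta-lactamase reporter cells with liver microsomes plus NADPH.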 In short, it runs like this: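 16 h, 37 C exposure of p53RE-bla cells to compounds with human liver microsomes and NADPH (0.5 mg/mL final each); detection via LiveBLAzer mixture, 2 h dark at room temperature.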
(In general: Quantitative high-throughput screening tests each substance at several concentrations.)

Assay [6] is described as follows: p53 small molecule agonists, cell-based qHTS assay with rat liver microsomes (AID 1963578). In short, it runs like this: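 With rat liver microsomes and NADPH present (0.5 mg/mL final each), p53RE-bla cells are treated with compound for 16 h at 37 C. LiveBLAzer detection mixture is then applied for 2 h at room temperature in the dark.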
Assay [7] is described as follows: p53 small molecule agonists, cell-based qHTS assay: qHTS cell viability counter screen (AID 1963581). Further: nearly all actives have a fitted effect of over 45% in size. In short, it runs like this: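 p53RE-bla HCT-116 cells, compounds added 5 h after plating and incubated 16 h at 37 C. Cytotoxicity measured in the same wells as intracellular ATP by CellTiter-Glo luminescence after 30 min at room temperature.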
Assay [8] can be described thus: p53 small molecule agonists, cell-based qHTS assay (AID 1963582; active means well fitted activation curve with a large enough effect in the signal ratio in the repeat runs, not every such curve was filed as active; the % refers to the signal ratio; further: potency means the concentration at half of the fitted maximal effect). Put shortly: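 p53RE-bla reporter cells, compounds added in DMSO after 5 h plating, incubated 16 h at 37 C. Beta-lactamase read via 2 h room-temperature LiveBLAzer B/G FRET substrate, fluorescence intensity.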
In assay [9] the target is 5-hydroxytryptamine receptor 2A (Homo sapiens) (UniProt P28223). Nature of the assay: 5-hydroxytryptamine receptor 2A (HTR2A) small molecule antagonists, cell-based qHTS assay (AID 1963586). Further: nearly all actives have a fitted effect of over 45% in size. Further: potency means the concentration at half of the fitted maximal effect. Put shortly: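 Antagonist-mode intracellular calcium assay: DOI (4 nM) added after 5 min compound pre-incubation at room temperature to dye-loaded HTR2A-CHO cells. Fluorescence followed for 3 min, sampled every second.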
Chain of 5-hydroxytryptamine receptor 2A (Homo sapiens) (P28223 whole entry, looked up): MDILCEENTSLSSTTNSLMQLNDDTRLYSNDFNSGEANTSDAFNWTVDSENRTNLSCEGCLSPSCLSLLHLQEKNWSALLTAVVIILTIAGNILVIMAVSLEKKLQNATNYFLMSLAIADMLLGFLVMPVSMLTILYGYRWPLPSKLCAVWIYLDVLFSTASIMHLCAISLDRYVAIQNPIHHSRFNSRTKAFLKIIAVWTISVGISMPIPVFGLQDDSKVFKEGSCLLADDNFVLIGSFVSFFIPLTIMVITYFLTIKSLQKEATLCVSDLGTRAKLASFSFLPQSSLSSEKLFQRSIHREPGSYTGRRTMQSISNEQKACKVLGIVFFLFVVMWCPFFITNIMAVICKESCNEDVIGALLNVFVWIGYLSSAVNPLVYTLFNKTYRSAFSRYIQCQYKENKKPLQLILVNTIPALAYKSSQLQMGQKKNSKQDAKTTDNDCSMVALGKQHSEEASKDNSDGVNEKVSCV

For assay [10] the target is unchanged. Nature of the assay: 5-hydroxytryptamine receptor 2A (HTR2A) small molecule agonists, cell-based qHTS assay (AID 1963587). Further: nearly all actives have a fitted effect of over 30% in size. Further: potency means the concentration at half of the fitted maximal effect. Put shortly:
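Kinetic calcium-flux fluorescence (2 min, 1 sec intervals) after compound addition in agonist mode. HTR2A-CHO cells were cultured 18 h, then dye-loaded 1 h at 37 C.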

For assay [11], the target named is Muscarinic acetylcholine receptor M1 (Homo sapiens) (UniProt P11229). Briefly: Cholinergic receptor muscarinic 1 (CHRM1) small molecule antagonists, cell-based qHTS assay (AID 1963588). Further: nearly all actives have a fitted effect of over 40% in size. Further: potency means the concentration at half of the fitted maximal effect. In short, it runs like this:
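CHRM1-CHO calcium-flux assay, antagonist mode. Cells were seeded 18 h, dye-loaded 1 h at 37 C and given compound for 5 min at RT, then acetylcholine was added at 50nM. FDSS fluorescence was read 3 min; 15 concentrations, three runs.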

For assay [12] the target is unchanged. Briefly: Cholinergic receptor muscarinic 1 (CHRM1) small molecule agonists, cell-based qHTS assay (AID 1963589). Further: nearly all actives have a fitted effect of over 35% in size. Further: potency means the concentration at half of the fitted maximal effect. Put shortly: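 CHO cells stably expressing human CHRM1 were loaded with calcium dye for 1 h at 37 C, then compound was added in agonist mode. Intracellular calcium fluorescence was followed kinetically at 1 s intervals. Fifteen concentrations were tested in three independent runs.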

A short description of assay [13]: cAMP Responsive Elements (CRE) small molecule agonists, cell-based qHTS assay (AID 1963590). Further: potency means the concentration at half of the fitted maximal effect. Put shortly: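 CRE-bla HEK 293T cells, 2,000/well in DMEM with 10% dialyzed FBS and 25 mM HEPES, pre-incubated 18 h at 37 C, then exposed to compound 3 h at 37 C. Beta-lactamase reporter read with LiveBLAzer B/G FRET substrate after 2 h at room temperature.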
Assay [14] can be described thus: cAMP Responsive Elements (CRE) small molecule antagonists, cell-based qHTS assay (AID 1963591; active means well fitted inhibition curve with a large enough effect in the signal ratio in the repeat runs, not every such curve was filed as active; the % refers to the signal ratio). In short, it runs like this: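 CRE-bla HEK293T cells plated 18 h, then given compound plus NKH477 at 0.25 uM final for 3 h at 37C. Beta-lactamase reporter read with LiveBLAzer B/G FRET substrate after 2 h at room temperature.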
In assay [15] the target is Beta-2 adrenergic receptor (Homo sapiens) (UniProt P07550). Briefly: Adrenergic beta2 receptor (ADRB2) small molecule antagonists, cell-based qHTS assay (AID 1963592). Further: series mostly up to about 92 µM; nearly all actives have a fitted effect of over 50% in size. Put shortly: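 Cells (CHO, stable ADRB2 overexpression) incubated 18-20hr at 37C; compounds added from DMSO; agonist mix (1nM isoproterenol, 100uM IBMX, 25uM Ro-20-1724) added; 0.5hr RT; d2-cAMP and anti-cAMP-cryptate added; 1hr RT; 665/615 nm read.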
Chain of Beta-2 adrenergic receptor (Homo sapiens) (P07550 whole entry, looked up): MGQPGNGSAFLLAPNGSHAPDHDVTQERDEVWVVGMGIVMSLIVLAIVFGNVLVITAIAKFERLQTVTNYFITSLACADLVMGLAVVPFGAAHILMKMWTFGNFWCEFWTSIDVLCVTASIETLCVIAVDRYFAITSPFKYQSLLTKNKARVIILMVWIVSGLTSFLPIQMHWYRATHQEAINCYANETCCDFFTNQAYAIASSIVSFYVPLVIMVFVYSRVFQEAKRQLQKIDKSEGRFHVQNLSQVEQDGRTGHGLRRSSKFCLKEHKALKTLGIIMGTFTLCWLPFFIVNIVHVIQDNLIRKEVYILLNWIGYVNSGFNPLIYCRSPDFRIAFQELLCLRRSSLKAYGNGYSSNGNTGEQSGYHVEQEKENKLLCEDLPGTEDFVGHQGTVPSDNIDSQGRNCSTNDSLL

The target in assay [16] is D(2) dopamine receptor (Homo sapiens) (UniProt P14416). Nature of the assay: Dopamine D2 receptor (DRD2) small molecule agonists, cell-based qHTS assay (AID 1963594). Further: nearly all actives have a fitted effect of over 35% in size. Put shortly: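 cAMP accumulation in DRD2-HEK293 cells measured by HTRF after 1 h detection; compounds added 10 min before NKH477 (200nM […]) forskolin-analogue stimulation, 30 min at room temperature, with Ro20-1724 present at 0.1 mM final.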
Chain of D(2) dopamine receptor (Homo sapiens) (P14416 whole entry, looked up): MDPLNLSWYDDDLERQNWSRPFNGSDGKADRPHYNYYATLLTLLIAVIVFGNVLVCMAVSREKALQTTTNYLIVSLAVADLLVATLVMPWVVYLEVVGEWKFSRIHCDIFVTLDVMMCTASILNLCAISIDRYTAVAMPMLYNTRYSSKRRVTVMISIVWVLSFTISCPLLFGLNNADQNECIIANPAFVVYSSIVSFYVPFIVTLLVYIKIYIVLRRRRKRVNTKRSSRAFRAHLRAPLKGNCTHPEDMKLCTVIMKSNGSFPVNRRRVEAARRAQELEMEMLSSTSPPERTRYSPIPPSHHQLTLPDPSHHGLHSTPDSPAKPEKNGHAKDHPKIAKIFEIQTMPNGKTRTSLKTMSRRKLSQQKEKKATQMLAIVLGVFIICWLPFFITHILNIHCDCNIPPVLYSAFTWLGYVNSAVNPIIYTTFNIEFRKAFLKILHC

Assay [17] has the same target. Briefly: Dopamine D2 receptor (DRD2) small molecule antagonists, cell-based qHTS assay (AID 1963595; active means well fitted inhibition curve with a large enough effect in the signal ratio in the repeat runs, with a control signal flat; the % refers to the signal ratio). In short, it runs like this: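 DRD2-HEK293; 0.1 mM Ro20-1724; cpd 10 min RT; NKH477 200 nM + quinpirole 12 nM, 30 min RT; HTRF cAMP (cAMP-d2/anti-cAMP cryptate), 665/620 nm ratio after 1 h.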
Assay [18] is described as follows: p53 small molecule agonists, cell-based qHTS assay with human liver microsomes: qHTS cell viability counter screen (AID 1963579). Further: nearly all actives have a fitted effect of over 45% in size. In short, it runs like this:
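In this multiplexed counter screen, the reporter plates were subsequently treated with CellTiter-Glo so that cell viability, reflected by luminescence, could be recorded for p53RE-bla cells dosed 16 h with compounds under microsomal activation (HLM and NADPH).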

The nature of assay [19]: p53 small molecule agonists, cell-based qHTS assay with rat liver microsomes: qHTS cell viability counter screen (AID 1963580). Further: nearly all actives have a fitted effect of over 45% in size. In short, it runs like this: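 HCT-116 p53RE-bla, 4,000 cells/well, 5 h pre-incubation; cpd + rat liver microsomes 0.5 mg/mL + NADPH 0.5 mg/mL (final); 16 h, 37 C; CellTiter-Glo, 30 min RT; luminescence.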
Assay [20] has as its target Beta-2 adrenergic receptor (Homo sapiens) (UniProt P07550). Briefly: Adrenergic beta2 receptor (ADRB2) small molecule agonists, cell-based qHTS assay (AID 1963593).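 Further: CHO cells stably overexpressing human ADRB2.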 In short, it runs like this: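 CHO cells stably over-expressing ADRB2 were plated overnight at 37C, then dosed with compounds plus a stimulation mix containing 100uM IBMX and 25uM Ro-20-1724 for 0.5hr at room temperature. cAMP was measured by HTRF competition, 1hr.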

“And” between values parts separate entries of the source, which are not always exact repeats. Equal values may be shown once. Results filed as inconclusive are left out. The source made the active and inactive calls. Unless noted, the call rests on the fitted dose curve.

Chain of KiSS-1 receptor (Homo sapiens) (Q969F8 whole entry, looked up): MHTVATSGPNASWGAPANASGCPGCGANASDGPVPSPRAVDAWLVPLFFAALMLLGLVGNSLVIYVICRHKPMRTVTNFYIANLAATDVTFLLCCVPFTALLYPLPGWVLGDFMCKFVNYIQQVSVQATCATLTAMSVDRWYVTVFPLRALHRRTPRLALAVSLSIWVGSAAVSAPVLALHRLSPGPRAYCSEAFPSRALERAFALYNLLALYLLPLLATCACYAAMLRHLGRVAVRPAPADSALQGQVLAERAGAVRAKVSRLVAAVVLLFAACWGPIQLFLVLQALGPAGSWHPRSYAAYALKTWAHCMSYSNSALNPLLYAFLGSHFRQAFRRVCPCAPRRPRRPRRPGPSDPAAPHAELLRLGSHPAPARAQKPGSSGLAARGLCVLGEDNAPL
Chain of Muscarinic acetylcholine receptor M1 (Homo sapiens) (P11229 whole entry, looked up): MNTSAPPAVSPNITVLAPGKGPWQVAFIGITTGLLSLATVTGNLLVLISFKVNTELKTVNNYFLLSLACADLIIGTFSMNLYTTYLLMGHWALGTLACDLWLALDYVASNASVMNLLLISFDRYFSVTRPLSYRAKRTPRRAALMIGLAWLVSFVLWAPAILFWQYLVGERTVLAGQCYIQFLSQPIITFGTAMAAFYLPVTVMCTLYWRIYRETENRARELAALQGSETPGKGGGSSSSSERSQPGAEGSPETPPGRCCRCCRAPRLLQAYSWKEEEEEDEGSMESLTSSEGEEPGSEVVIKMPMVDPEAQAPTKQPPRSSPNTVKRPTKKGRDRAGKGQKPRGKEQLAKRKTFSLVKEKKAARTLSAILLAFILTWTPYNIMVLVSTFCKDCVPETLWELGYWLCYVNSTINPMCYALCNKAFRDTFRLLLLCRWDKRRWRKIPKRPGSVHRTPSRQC

For the compound `CC1CCCNC1` (stereo not given), the Potency in [1] was 67.1 µM (active). Moreover, the Potency entry in [2], in [3], in [4], in [5], in assay [6] and in [7] was “inactive” each time. The Potency result in assay [8], in [9], in [10], in [11], in assay [12] and in assay [13] was “inactive” in each case. The Potency entry in assay [14], in assay [15], in assay [16] and in assay [17] was “inactive” each time.
Regarding `Nc1ccc2cc3ccc(N)cc3nc2c1`, the Potency in assay [1] was 1.54 µM (active) and 6.68 µM (active); in assay [2] it was 38.9 µM (active) and 16.9 µM (active); in assay [3], 49 µM (active) and 23.9 µM (active); in assay [4], 38.9 µM (active) and 16.9 µM (active); in assay [8], 1.82 µM (active); in assay [10] it was 19.5 µM (active) and 19 µM (active). For the same compound, the Potency in assay [12] was 43.6 µM (active) and 23.9 µM (active). The Potency result in [5], in assay [18], in [19], in assay [7], in [9] and in [11] was “inactive” in each case. Further, the Potency result in assay [16] and in assay [17] was “inactive” throughout.
On to `O=C(Nc1cccc([N+](=O)[O-])c1)c1cc2ccccc2cc1O`, for which the Potency in [1] was 61.1 µM (active). In addition, the Potency entry in [2], in assay [3], in assay [4], in [5], in assay [6] and in assay [19] was “inactive” in each case. Moreover, the Potency result in [7], in assay [9], in [10], in [12], in assay [15] and in assay [16] was “inactive” each time. For the same compound, the Potency result in assay [17] was “inactive”.
On to `CCCC1C(CC)=CC(CC)=CN1c1ccccc1` (stereo not given), for which the Potency in assay [1] was 61.1 µM (active). In addition, the Potency entry in assay [2], in assay [3], in assay [4], in [5], in assay [6] and in assay [7] was “inactive” each time. For the same compound, the Potency result in [9], in assay [10], in [11], in assay [12], in assay [15] and in assay [16] was “inactive” each time. Also, in [17], the Potency entry is “inactive”.
Regarding `C=CC(=O)OCCn1c(=O)n(CCOC(=O)C=C)c(=O)n(CCOC(=O)C=C)c1=O`, the Potency in [1] is 15.4 µM (active). Besides, the Potency entry in assay [2], in assay [3], in [4], in [5], in assay [6] and in assay [9] was “inactive” each time. In addition, the Potency entry in [10], in [11], in assay [12], in assay [15] and in [16] was “inactive” each time.
With `COc1cc([N+](=O)[O-])ccc1N`, the Potency entry in assay [1], in assay [2], in assay [3], in assay [4], in assay [5] and in [6] was “inactive” each time. Moreover, the Potency result in [19], in assay [7], in assay [8], in assay [9], in [10] and in assay [11] was “inactive” each time. Also, the Potency entry in assay [12], in [13], in [14], in [15], in assay [16] and in [17] was “inactive” throughout.
Consider `CC[N+](CC)(CC)CCOc1ccc(/C=C/c2ccccc2)cc1`, for which the Potency entry in assay [1], in [2], in assay [3], in assay [4], in [5] and in [6] was “inactive” in each case. Besides, the Potency result in assay [19], in assay [8], in assay [10], in assay [12], in assay [13] and in assay [14] was “inactive” in each case. Besides, the Potency entry in [15] was “inactive”. The Potency in assay [9] was 18.3 µM (active); in [11], 1.16 µM (active).
`CCc1cc2cc(OC)c(OC)cc2c(Cc2ccccc2)n1`: the Potency entry in assay [1], in [2], in [3], in assay [4], in [5] and in assay [6] was “inactive” each time. The Potency entry in assay [19], in [8], in [11], in assay [12], in assay [14] and in assay [15] was “inactive” each time. Further, the Potency entry in [20] and in assay [17] was “inactive” in each case. The Potency in assay [13] was 11.9 µM (active).
